According to PubChem BioAssay (NCATS):
Inconclusive results are not listed. Active and inactive are the calls of the source. The call rests on the fitted dose curve; in most records, active means well fitted cell-killing curve with a large enough effect; inconclusive means small, poorly fitted or top-dose-only effect, or effect the other way; inactive means flat fitted curve, though single readings scatter.

Key:
Assay in all cases: Primary qHTS to identify gynecologic anti-cancer compounds using libraries of approved drugs and bioactive compounds (AID 1345084); further: nearly all actives have a fitted effect of over 55% in size
CAOV3 = details: Gynecologic cancer cell panel viability, ATPlite luminescence, 48 h; series mostly up to 57.5 µM
How it was run: (§1)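 Cell viability after 48 h drug treatment, ATPlite luminescence readout; five doses.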

CASKI = details: Gynecologic cancer cell panel viability, ATPlite luminescence, 48 h; series mostly up to 57.5 µM
How it was run: as §1

Es-2 = details: Gynecologic cancer cell panel viability, ATPlite luminescence, 48 h; series mostly up to 57.5 µM
How it was run: as §1

HeLa = details: Gynecologic cancer cell panel viability, ATPlite luminescence, 48 h; series mostly up to 57.5 µM
How it was run: as §1

Hek293T = details: Gynecologic cancer cell panel viability, ATPlite luminescence, 48 h, control line for the selectivity index; series mostly up to 57.5 µM
How it was run: as §1

JEG-3 = details: Gynecologic cancer cell panel viability, ATPlite luminescence, 48 h; series mostly up to 57.5 µM
How it was run: as §1

OV90 = details: Gynecologic cancer cell panel viability, ATPlite luminescence, 48 h; series mostly up to 57.5 µM
How it was run: as §1

PA-1 = details: Gynecologic cancer cell panel viability, ATPlite luminescence, 48 h; series mostly up to 57.5 µM
How it was run: as §1

SKOV3 = details: Gynecologic cancer cell panel viability, ATPlite luminescence, 48 h; series mostly up to 57.5 µM
How it was run: as §1

Tov-21-G = details: Gynecologic cancer cell panel viability, ATPlite luminescence, 48 h; series mostly up to 57.5 µM
How it was run: as §1

Tov112D = details: Gynecologic cancer cell panel viability, ATPlite luminescence, 48 h; series mostly up to 57.5 µM
How it was run: as §1
On the % scale 0 is the no-effect control and ±100 the full control effect.

C[C@@H]1C[C@H](O)/C=C/[C@H](O)[C@@H](O)CC(=O)O1
inactive: Potency (CAOV3) | Potency (CASKI) | Potency (Es-2) | Potency (HeLa) | Potency (Hek293T) | Potency (JEG-3) | Potency (OV90) | Potency (PA-1) | Potency (SKOV3) | Potency (Tov-21-G) | Potency (Tov112D)

C=CC(C)(C)C12CC3C(=O)NC(Cc4cnc[nH]4)C(=O)N3C1Nc1ccccc12 (stereo not drawn)
inactive: Potency (CAOV3) | Potency (CASKI) | Potency (Es-2) | Potency (HeLa) | Potency (Hek293T) | Potency (JEG-3) | Potency (OV90) | Potency (PA-1) | Potency (SKOV3) | Potency (Tov-21-G) | Potency (Tov112D)

Cc1onc(-c2ccccc2)c1C(=O)N[C@@H]1C(=O)N2[C@@H]1SC(C)(C)[C@@H]2C(=O)O
inactive: Potency (CAOV3) | Potency (CASKI) | Potency (Es-2) | Potency (HeLa) | Potency (Hek293T) | Potency (JEG-3) | Potency (OV90) | Potency (PA-1) | Potency (SKOV3) | Potency (Tov-21-G) | Potency (Tov112D)

C=C1CC23CCC4[C@@](C)(CCC[C@@]4(C)C(=O)O)C2CCC1C3 (stereo partly drawn)
inactive: Potency (CAOV3) | Potency (CASKI) | Potency (Es-2) | Potency (HeLa) | Potency (Hek293T) | Potency (JEG-3) | Potency (OV90) | Potency (PA-1) | Potency (SKOV3) | Potency (Tov-21-G) | Potency (Tov112D)

CN[C@@H]1[C@@H](O)[C@@H](O[C@@H]2[C@@H](O)[C@H](O[C@H]3O[C@H](CN)[C@@H](O)[C@H](O)[C@H]3O)[C@@H](N)C[C@H]2NC(=O)[C@@H](O)CN)OC[C@]1(C)O
inactive: Potency (CAOV3) | Potency (CASKI) | Potency (Es-2) | Potency (HeLa) | Potency (Hek293T) | Potency (JEG-3) | Potency (OV90) | Potency (PA-1) | Potency (SKOV3) | Potency (Tov-21-G) | Potency (Tov112D)

CC/C=C\C[C@H]1C(=O)C=C[C@@H]1CCCCCCCC(=O)O
inactive: Potency (CAOV3) | Potency (CASKI) | Potency (Es-2) | Potency (HeLa) | Potency (Hek293T) | Potency (JEG-3) | Potency (OV90) | Potency (PA-1) | Potency (SKOV3) | Potency (Tov-21-G) | Potency (Tov112D)

CCOc1c2c(c(OCC)c3ccccc13)C(=O)N(c1ccc(CC(=O)NS(=O)(=O)c3ccccc3)cc1)C2
inactive: Potency (CAOV3) | Potency (CASKI) | Potency (Es-2) | Potency (HeLa) | Potency (Hek293T) | Potency (JEG-3) | Potency (OV90) | Potency (PA-1) | Potency (SKOV3) | Potency (Tov-21-G) | Potency (Tov112D)

CC1=CC(=O)CC(C)(C)C1(O)CCC(C)O (stereo not drawn)
inactive: Potency (CAOV3) | Potency (CASKI) | Potency (Es-2) | Potency (HeLa) | Potency (Hek293T) | Potency (JEG-3) | Potency (OV90) | Potency (PA-1) | Potency (SKOV3) | Potency (Tov-21-G) | Potency (Tov112D)

CC(=O)N(O)CCCCCN1C(=O)CCC1=O
inactive: Potency (CAOV3) | Potency (CASKI) | Potency (Es-2) | Potency (HeLa) | Potency (Hek293T) | Potency (JEG-3) | Potency (OV90) | Potency (PA-1) | Potency (SKOV3) | Potency (Tov-21-G) | Potency (Tov112D)

N#Cc1ccnc(N2C(=O)CC[C@H]2C(=O)N(c2cncc(F)c2)[C@H](C(=O)NC2CC(F)(F)C2)c2ccccc2Cl)c1
inactive: Potency (CAOV3) | Potency (CASKI) | Potency (Es-2) | Potency (HeLa) | Potency (Hek293T) | Potency (JEG-3) | Potency (OV90) | Potency (PA-1) | Potency (SKOV3) | Potency (Tov-21-G) | Potency (Tov112D)

C[C@@H]1O[C@@H](O[C@H]2[C@H](OC(=O)[C@]34CCC(C)(C)C[C@H]3C3=CCC5[C@@]6(C)CC[C@H](O[C@@H]7O[C@H](CO[C@@H]8OC[C@H](O)[C@H](O)[C@H]8O)[C@@H](O)[C@H](O)[C@H]7O)C(C)(C)C6CC[C@@]5(C)[C@]3(C)C[C@H]4O)OC[C@@H](O)[C@@H]2O)[C@H](O)[C@H](O)[C@H]1O[C@@H]1OC[C@H](O)[C@H](O[C@@H]2OC[C@@H](O)[C@H](O)[C@H]2O)[C@H]1O (stereo partly drawn)
inactive: activity change, negative = cytotoxicity (CAOV3) -15.5% [at 6.55 µM] | activity change, negative = cytotoxicity (CASKI) -13.2% [at 6.55 µM] | activity change, negative = cytotoxicity (Es-2) -2.02% [at 6.55 µM] | activity change, negative = cytotoxicity (HeLa) 18.3% [at 6.55 µM] | activity change, negative = cytotoxicity (Hek293T) -6.63% [at 6.55 µM] | activity change, negative = cytotoxicity (JEG-3) -1.75% [at 6.55 µM] | activity change, negative = cytotoxicity (OV90) -10.8% [at 6.55 µM] | activity change, negative = cytotoxicity (PA-1) 1.4% [at 6.55 µM] | activity change, negative = cytotoxicity (SKOV3) 14.1% [at 6.55 µM] | activity change, negative = cytotoxicity (Tov-21-G) -9.88% [at 6.55 µM] | activity change, negative = cytotoxicity (Tov112D) 9.32% [at 6.55 µM]

O=C(CCO[C@@H]1O[C@H](CO)[C@@H](O)[C@H](O)[C@H]1O)c1ccc(O)cc1
inactive: Potency (CAOV3) | Potency (CASKI) | Potency (Es-2) | Potency (HeLa) | Potency (Hek293T) | Potency (JEG-3) | Potency (OV90) | Potency (PA-1) | Potency (SKOV3) | Potency (Tov-21-G) | Potency (Tov112D)

CNC(=O)Nc1ccc(OC)c(NC(=O)NC(=O)c2cc(F)c(F)cc2Cl)c1
inactive: Potency (CAOV3) | Potency (CASKI) | Potency (Es-2) | Potency (HeLa) | Potency (Hek293T) | Potency (JEG-3) | Potency (OV90) | Potency (PA-1) | Potency (SKOV3) | Potency (Tov-21-G) | Potency (Tov112D)
